The results in this text go back to the supplement of paper PMC10849652.

The full data set covers some 7,900 targets. This sample favours those with a hit. About 0.6% of all pairs of compound and target were hits. A number with no mark means an inactive call.

Chain of UniProt Q9UKM9 (Q9UKM9 whole entry, looked up): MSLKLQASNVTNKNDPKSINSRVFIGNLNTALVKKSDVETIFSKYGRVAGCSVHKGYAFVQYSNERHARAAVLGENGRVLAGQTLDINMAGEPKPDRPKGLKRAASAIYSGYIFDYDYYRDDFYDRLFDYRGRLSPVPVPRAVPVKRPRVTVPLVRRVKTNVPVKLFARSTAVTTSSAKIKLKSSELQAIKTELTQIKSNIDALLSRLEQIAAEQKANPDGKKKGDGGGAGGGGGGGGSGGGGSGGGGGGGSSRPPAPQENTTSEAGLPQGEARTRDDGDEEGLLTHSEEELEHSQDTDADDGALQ
Chain of UniProt Q5RL73 (Q5RL73 whole entry, looked up): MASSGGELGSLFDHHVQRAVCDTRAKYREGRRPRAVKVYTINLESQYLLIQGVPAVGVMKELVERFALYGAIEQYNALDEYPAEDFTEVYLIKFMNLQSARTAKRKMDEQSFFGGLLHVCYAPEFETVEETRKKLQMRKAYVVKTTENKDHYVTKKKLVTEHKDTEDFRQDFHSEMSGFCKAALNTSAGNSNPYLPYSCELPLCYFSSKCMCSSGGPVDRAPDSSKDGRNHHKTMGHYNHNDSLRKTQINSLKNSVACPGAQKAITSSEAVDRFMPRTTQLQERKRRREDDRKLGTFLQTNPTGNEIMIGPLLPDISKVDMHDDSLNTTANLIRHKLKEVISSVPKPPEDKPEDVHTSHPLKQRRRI
Chain of UniProt Q14493 (Q14493 whole entry, looked up): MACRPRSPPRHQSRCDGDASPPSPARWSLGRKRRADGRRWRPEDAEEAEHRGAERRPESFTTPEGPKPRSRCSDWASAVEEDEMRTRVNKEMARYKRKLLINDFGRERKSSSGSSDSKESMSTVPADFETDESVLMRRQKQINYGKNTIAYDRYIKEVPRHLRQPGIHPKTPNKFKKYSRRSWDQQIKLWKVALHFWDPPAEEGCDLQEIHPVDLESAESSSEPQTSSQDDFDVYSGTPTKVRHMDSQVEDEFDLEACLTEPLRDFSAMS
Chain of UniProt P51151 (P51151 whole entry, looked up): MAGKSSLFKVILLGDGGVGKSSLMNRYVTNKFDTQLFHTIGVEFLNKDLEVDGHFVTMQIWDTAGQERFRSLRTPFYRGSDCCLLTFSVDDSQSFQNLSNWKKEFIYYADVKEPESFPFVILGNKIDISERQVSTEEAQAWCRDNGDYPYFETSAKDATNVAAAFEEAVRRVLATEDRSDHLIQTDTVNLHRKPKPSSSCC
Chain of UniProt Q14498 (Q14498 whole entry, looked up): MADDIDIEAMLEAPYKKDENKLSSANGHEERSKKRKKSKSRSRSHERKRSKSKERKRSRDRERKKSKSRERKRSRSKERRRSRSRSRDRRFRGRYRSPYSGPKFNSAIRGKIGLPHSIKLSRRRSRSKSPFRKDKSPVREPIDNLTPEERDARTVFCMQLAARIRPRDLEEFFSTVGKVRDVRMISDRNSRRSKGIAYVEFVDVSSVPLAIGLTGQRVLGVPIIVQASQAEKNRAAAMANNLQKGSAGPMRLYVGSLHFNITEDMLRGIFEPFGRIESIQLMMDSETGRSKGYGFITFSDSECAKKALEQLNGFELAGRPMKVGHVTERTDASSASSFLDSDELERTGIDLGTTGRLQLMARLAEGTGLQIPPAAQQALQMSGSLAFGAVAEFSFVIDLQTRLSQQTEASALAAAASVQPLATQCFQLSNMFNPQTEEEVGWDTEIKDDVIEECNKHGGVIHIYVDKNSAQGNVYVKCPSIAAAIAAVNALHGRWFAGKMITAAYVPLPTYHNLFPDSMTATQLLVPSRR
Chain of UniProt Q8WXD2 (Q8WXD2 whole entry, looked up): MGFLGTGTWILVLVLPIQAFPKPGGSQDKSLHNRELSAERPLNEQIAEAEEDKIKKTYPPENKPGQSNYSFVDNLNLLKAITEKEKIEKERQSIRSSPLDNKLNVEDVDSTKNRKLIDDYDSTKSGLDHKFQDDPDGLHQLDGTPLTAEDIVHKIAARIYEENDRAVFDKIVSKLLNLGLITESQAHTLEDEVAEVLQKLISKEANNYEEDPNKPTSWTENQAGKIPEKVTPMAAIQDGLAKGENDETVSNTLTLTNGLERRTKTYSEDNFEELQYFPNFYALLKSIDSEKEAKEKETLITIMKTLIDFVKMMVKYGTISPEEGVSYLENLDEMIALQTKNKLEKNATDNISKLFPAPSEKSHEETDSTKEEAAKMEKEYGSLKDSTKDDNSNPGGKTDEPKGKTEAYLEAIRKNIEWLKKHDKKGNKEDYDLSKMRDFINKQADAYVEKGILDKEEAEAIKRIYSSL
Chain of UniProt Q9Y3L5 (Q9Y3L5 whole entry, looked up): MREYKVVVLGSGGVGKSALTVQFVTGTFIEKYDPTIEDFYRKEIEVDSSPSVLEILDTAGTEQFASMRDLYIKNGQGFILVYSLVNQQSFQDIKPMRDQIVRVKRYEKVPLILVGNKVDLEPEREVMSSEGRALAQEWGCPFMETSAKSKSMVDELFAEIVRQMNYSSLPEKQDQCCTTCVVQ
Chain of UniProt O43819 (O43819 whole entry, looked up): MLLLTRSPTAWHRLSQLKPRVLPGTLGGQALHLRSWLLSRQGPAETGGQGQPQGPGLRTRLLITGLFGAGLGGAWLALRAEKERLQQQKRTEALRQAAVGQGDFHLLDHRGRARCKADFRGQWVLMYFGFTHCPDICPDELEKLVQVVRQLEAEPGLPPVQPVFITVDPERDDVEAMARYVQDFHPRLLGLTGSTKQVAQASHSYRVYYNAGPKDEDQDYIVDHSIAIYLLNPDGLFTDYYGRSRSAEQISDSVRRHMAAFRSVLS
Chain of UniProt P51812 (P51812 whole entry, looked up): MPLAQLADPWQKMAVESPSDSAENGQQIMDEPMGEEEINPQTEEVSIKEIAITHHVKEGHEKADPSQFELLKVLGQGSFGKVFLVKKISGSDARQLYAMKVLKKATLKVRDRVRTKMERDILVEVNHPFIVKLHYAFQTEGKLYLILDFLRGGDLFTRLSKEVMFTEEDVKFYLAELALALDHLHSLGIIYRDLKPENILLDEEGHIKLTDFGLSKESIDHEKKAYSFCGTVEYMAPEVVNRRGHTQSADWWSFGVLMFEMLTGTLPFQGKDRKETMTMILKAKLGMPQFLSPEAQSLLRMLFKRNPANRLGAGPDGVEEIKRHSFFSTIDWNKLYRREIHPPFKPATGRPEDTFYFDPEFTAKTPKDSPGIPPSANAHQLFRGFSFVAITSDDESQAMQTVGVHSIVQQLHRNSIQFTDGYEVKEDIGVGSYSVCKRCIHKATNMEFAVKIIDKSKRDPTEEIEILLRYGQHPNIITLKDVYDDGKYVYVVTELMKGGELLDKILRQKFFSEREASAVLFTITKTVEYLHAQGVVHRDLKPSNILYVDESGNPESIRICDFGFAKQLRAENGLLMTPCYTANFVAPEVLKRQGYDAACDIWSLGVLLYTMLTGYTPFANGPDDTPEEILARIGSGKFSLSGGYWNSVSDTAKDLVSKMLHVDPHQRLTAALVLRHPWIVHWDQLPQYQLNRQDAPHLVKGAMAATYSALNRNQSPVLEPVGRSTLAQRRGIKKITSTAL
Chain of UniProt P46063 (P46063 whole entry, looked up): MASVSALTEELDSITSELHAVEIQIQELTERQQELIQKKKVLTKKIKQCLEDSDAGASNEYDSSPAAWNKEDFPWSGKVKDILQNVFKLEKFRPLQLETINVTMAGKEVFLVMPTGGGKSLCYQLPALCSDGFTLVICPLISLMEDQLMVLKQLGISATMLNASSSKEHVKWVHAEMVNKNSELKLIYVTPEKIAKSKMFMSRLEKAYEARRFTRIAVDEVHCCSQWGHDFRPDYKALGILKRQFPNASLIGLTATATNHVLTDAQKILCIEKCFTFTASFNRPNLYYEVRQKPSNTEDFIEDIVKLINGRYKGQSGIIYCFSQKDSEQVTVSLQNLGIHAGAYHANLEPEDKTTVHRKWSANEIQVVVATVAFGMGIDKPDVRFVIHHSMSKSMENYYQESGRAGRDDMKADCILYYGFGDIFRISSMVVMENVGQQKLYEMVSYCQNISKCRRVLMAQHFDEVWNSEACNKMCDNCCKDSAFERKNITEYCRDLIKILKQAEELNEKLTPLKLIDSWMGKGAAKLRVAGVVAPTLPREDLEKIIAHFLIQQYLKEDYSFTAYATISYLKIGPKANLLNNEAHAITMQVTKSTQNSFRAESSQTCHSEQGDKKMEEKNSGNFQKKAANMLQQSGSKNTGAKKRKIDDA
Chain of UniProt Q5PRF9 (Q5PRF9 whole entry, looked up): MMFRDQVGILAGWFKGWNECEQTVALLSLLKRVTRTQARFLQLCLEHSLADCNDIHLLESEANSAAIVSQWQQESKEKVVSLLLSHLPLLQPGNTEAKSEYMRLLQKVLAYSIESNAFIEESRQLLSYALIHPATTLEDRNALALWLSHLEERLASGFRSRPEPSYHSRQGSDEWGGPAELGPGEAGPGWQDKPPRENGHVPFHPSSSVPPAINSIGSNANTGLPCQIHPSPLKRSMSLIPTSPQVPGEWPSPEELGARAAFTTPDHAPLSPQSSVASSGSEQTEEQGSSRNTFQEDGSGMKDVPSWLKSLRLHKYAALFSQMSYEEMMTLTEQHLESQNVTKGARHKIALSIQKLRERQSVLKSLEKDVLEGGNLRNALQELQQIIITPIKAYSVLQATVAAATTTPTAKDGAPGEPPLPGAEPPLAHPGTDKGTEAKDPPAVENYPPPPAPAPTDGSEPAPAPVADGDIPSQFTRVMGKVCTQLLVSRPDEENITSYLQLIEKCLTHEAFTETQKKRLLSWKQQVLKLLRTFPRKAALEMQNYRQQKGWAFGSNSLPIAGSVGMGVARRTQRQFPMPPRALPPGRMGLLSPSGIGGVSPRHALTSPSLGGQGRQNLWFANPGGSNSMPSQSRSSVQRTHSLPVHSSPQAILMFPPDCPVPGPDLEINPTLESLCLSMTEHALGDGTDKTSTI
Chain of UniProt O14796 (O14796 whole entry, looked up): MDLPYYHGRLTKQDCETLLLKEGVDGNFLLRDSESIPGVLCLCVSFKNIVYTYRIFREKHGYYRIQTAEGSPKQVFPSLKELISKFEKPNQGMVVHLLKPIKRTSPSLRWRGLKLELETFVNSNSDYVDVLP

Compound in the assay: CCn1cc(-c2ccnc3[nH]c(-c4cccc(CN(C)C)c4)cc23)c(-c2ccc(NC(=O)N(C)C)cc2)n1
The assay is described as follows: log2 fold change, soluble protein after heating vs DMSO (PISA); higher = thermal stabilisation; K562 cells, 10 uM, 30 min; active = over 0.2 and 3.5 SD of the protein, either way, in both replicates (recomputed). The method in brief: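 Quantification of soluble protein used TMTpro 16plex LC-MS/MS, with channel sums equalised. Samples were the supernatant after 21,000xg for 90 min of pooled aliquots from K562 cells (2×10^6 cells/mL) treated with 10 μM compound for 30 min, heated for 3 min over 48°C-58°C, and extracted in PBS with 0.5% NP-40 at 4°C. Values, from duplicates, describe thermal stability against control samples on a log2 fold-change scale.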
Turning to SIK3 (UniProt H0Y4E8), the log2 fold change was -0.065.
For SCG3 (UniProt Q8WXD2), the log2 fold change is 0.035.
Take RCOR3 isoform 3 (UniProt Q9P2K3): the log2 fold change is -0.294.
To SAMD4B (UniProt Q5PRF9) belongs 0.023.
Turning to SCAF8 isoform 2 (UniProt Q9UPN6), the log2 fold change was 0.071.
As for RBM48 isoform 2 (UniProt Q5RL73), the log2 fold change was 0.078.
Take SASH1 (UniProt O94885): the log2 fold change is 0.027.
As to SCAMP2 (UniProt O15127), the log2 fold change was 0.043.
The figure for RBBP6 (UniProt Q7Z6E9) is -0.003; for RAF1 isoform 2 (UniProt P04049) it is -0.241; for RPS6KA3 (UniProt P51812) it is -0.049.
To RBM39 (UniProt Q14498) belongs 0.079; to RALY (UniProt Q9UKM9), 0.173.
For ROCK1 (UniProt Q13464), the log2 fold change was -0.05.
On to RECQL (UniProt P46063), for which the log2 fold change was -0.021.
For SH3GLB2 (UniProt Q9NR46), the log2 fold change is -0.101.
For RAB9A (UniProt P51151), the log2 fold change was 0.004.
Regarding RAD50, A0A494C0Y7, the log2 fold change was 0.033.
For SH2D1B (UniProt O14796), the log2 fold change is -0.068.
Consider SLBP (UniProt Q14493), for which the log2 fold change was 0.
In the case of RAB3IL1 (UniProt E9PK89), the log2 fold change is -0.555 (active).
The figure for RAP2C (UniProt Q9Y3L5) is 0.097; for SCO2 (UniProt O43819) it is -0.051.
